Source: PubChem
The sample as a whole holds a higher share of hits than the screen did.
Pf Dd2 inh: Plasmodium falciparum Dd2 growth inhibition. P. falciparum Dd2 growth, SYBR Green, 72 h. Potency, µM (series often up to 28.9 µM), without a hit: at the highest dose activity, negative = inhibition, most hits filed as inhibitors. hit rate 4.3% among 120,000; active means well fitted inhibition curve with a large enough effect;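 further: plate controls were DMSO vehicle for no effect and reference drug for full effect; nearly all actives have a fitted effect of over 65% in size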
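Readout: SYBR Green fluorescence, 485 nm excitation, 535 nm emission, after ~16 h lysis at 37C. Before that, Dd2-infected red cells (2.5% hematocrit) grew 72 h with compound, 29 uM top final concentration.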
The depositor's hits bear a star; i = inactive; [ ] = remark or other dose. Potency means the concentration at half of the fitted maximal effect.

SMILES | Pf Dd2 inh
CC(C)CC(=O)N1[C@@H]2CC[C@H]1CC(NC(=O)c1ccc(F)cc1)C2 (some centres not stated) | -18%
CCCn1cc(S(=O)(=O)c2ccc(C)c(C)c2)c(=O)c2cc(F)c(N3CCCCC3)cc21 | 1%
N#Cc1c(-c2ccccc2)cc(-c2ccccc2)nc1SCC(=O)Nc1ccc(Cl)cc1 | -13%
FC(F)(F)c1ccc(N2C3CCC2CN(Cc2ccc(-c4ccsc4)cc2)C3)cc1 | 2%
COc1cccc(NC(=O)c2ccc3c(c2)C(O)CCCCCN3C)c1 (configuration not stated) | -9%
CCCOc1ccc(-c2nn(-c3ccccc3)cc2C2NC(=O)NC(C)=C2C(=O)OC)cc1 (configuration not stated) | 10µM*
Cc1ccc(-c2nnc(C3CN(C(=O)c4cnccn4)CC34CCOCC4)o2)cc1 (configuration not stated) | -8%
O=C1NCc2ccccc2CC12CCN(Cc1cc(F)ccc1O)C2 (configuration not stated) | 11µM*
CC1(C)[C@H](Cc2cc(CO)on2)C[C@@H]1NC(=O)C1CCC1 | 1%[44.1 µM]
COC(=O)CNC(=O)c1cc(-c2ccc([S+](C)(=O)[O-])cc2)nc2c1cnn2C | 7%
COc1ccc(-c2ccc3nc(-c4cccc(F)c4)oc3c2)c(OC)c1OC | i
CC(C)(C)NC(=O)CN1C(=O)NC2(CCC(C(C)(C)C)CC2)C1=O (configuration not stated) | -24%
COc1ccc2[nH]c3c(c2c1)CCNC31CCN(C(=O)CC(C)C)CC1 | 7.9µM*
COCCN1C(=O)CC[C@]2(C(=O)NCc3ccc(C)cc3)CCCC[C@@H]12 | -5%
CCc1nc(-c2c3n(c(=O)n(Cc4ccc(C)cc4C)c2=O)CCCC3)no1 | -5%
O=C(NCCSc1c[nH]c2ccccc12)c1ccc(Cl)cc1 | -2%
COCc1noc([C@@H]2CC(F)(F)CN2C(=O)c2coc(C)n2)n1 | 19%
O=C(c1cccnc1)N1CCC2(CC1)OCCN(Cc1ccccc1)C2=O | -18%[44.1 µM]
O=C(NCc1cccc(F)c1)c1cnc2c(c1)N(C(=O)Cc1cccc(C(F)(F)F)c1)CCC2 | 13%
CCCCNc1nc2ccccc2c2nc(-c3ccccc3)nn12 | 3.2µM*
COc1cc([C@@H]2c3cc4c(cc3[C@H](O)[C@@H](CO)[C@@H]2C(=O)NC2CCCC2)OCO4)cc(OC)c1OC | i
CCOCC1(C)COc2ccc(C(=O)N(C)c3ccccc3)cc2N1 (configuration not stated) | i
CN(Cc1ccccc1)C1(C(=O)NC2CCS(=O)(=O)C2)Cc2ccccc2C1 (configuration not stated) | -27%
CSc1cccc(NC(=O)N[C@H]2CCN(C(=O)c3cccn3C)[C@@H]2C(=O)N[C@@H](Cc2cccs2)C(N)=O)c1 | -20%
CN1CCN([C@H]2CCN(C(=O)c3ccc(N(C)C)nc3)C[C@H]2CCC(=O)O)CC1 | 11%
SMILES | Pf Dd2 inh
COc1ccc(CCNC(=O)Cc2ccc(N(Cc3ccccc3)C(=O)c3ccco3)cc2)cc1 | -7%
Cc1ccc(-c2nnc(C3CN(C(=O)c4ccn[nH]4)CC34CCOCC4)o2)cc1 (configuration not stated) | i
Cc1ccc(-c2nnc(Nc3ccc(C(=O)N(C)C)cc3)c3ccccc23)cc1S(=O)(=O)N(C)C | 11µM*
O=C(Nc1ccc2c(N3CCCC3)ncnc2c1)c1cc(F)ccc1F | 3.2µM*
O=C(Nc1nnc(C2CC2)s1)C1CC(=O)N(c2n[nH]c3cc(Br)ccc23)C1 (configuration not stated) | 8%
CN1C(=O)C2(CCN(Cc3cccc4ccccc34)C2)c2ccccc21 (configuration not stated) | 13µM*
Cc1cc(Nc2ccc(Cl)cc2C)nc(-n2nc(C)cc2C)n1 | 3.5µM*
CC(C)c1noc(-c2cn(C3CCCN(C(=O)c4cccc(N(C)C)c4)C3)nn2)n1 (configuration not stated) | -11%
Cc1ccn2c(C(=O)NCc3cccnc3N3CCN(C)CC3)c(C)nc2c1 | -10%
O=C(NCc1nnc2ccc(-c3ccc(Cl)cc3)nn12)c1ccc(Cl)s1 | 13%
COc1nccnc1NC1CCN(C(=O)c2ccc3nc[nH]c3c2)CC1 | i[5.79 µM]
Cc1cn2nc(C(=O)Nc3ccc(C(=O)N4CCCC4)cc3)cc2c(=O)[nH]1 | -18%
CCN1CCC(N2CC(Oc3cccc(C(=O)NCC4CC4)c3)C2)CC1 | 5%
O=C1Nc2ccc(-c3ccccc3F)cc2C(=O)N2C[C@@H](NS(=O)(=O)c3ccc(F)cc3)C[C@@H]12 | i
COc1cccc(CNC(=O)c2ccc3c(c2)N(Cc2ccc(F)cc2Cl)C(=O)c2ccccc2S3)c1 | 11µM*
CN1CCCCCC(O)c2cc(C(=O)Nc3cccc(OC(F)(F)F)c3)ccc21 (configuration not stated) | 14µM*
O=C(NC1CCCCC1)c1ccc(CSc2nc3ccncc3n2Cc2cccc(F)c2)cc1 | 11µM*
CC(C)Oc1ccccc1CN1CCC([C@@H]2CNC[C@H]2CO)CC1 | -1%
Cc1cc(C)nc(-n2nc(C)c3c2N(C)C(=O)CC3c2ccc(Cl)cc2)n1 (configuration not stated) | 11%
O=C(CCCc1ccccc1)NCC(=O)N1CCCCCNC(=O)CC1c1ccccc1 (configuration not stated) | -6%
O=C(NC1CCN(c2cc(C(F)(F)F)ncn2)CC1)c1ccco1 | i
COc1ccccc1NC(=O)C1c2ccccc2C(=O)N(Cc2ccccc2)C12CCCC2 (configuration not stated) | 11µM*
Cc1noc([C@@H]2CN(Cc3ccccc3)C[C@H]2CO)n1 | -5%
COCc1ccc(C(=O)N2CCCN(C)C3(CCN(C)CC3)C2)o1 | -14%
COc1ncccc1-c1cc2c(nc1-c1ccccc1)nc(C(=O)NCCN(C)C)n2C | i
SMILES | Pf Dd2 inh
O=C1NC(=NC2CCCCC2)C2(CCN(Cc3ccsc3)C2)N1c1cc(F)cc(F)c1 (configuration not stated) | 6%
CCOC(=O)c1ccc(NC(=O)c2cnc3c(-c4ccc(F)cc4)c(C)nn3c2C)cc1 | 50%
COc1cccc(Nc2ccc3c(n2)C(C)(C(=O)NCc2ccco2)CN(C)C3)c1 (configuration not stated) | -16%[44.1 µM]
CCc1nc(N2CCc3ccccc3C2)ncc1C(=O)O | 14%
O=C(c1ccc(Cn2ccnc2)o1)N1CC2CC(C1)[C@H]1CCCC(=O)N1C2 (some centres not stated) | 5%
CC(C)C1CN(C(=O)OC(C)(C)C)C(C)CN1 (configuration not stated) | 26%[44.1 µM]
COC1CN(C2CCN(C(=O)NC(C)(C)C)CC2)C12CCOCC2 (configuration not stated) | -3%
CCOC(=O)c1cnc2c(C)c(Cl)ccc2c1NCCc1ccc(OC)c(OC)c1 | i
COCCOC1CCOC2(CCN(C(=O)CCn3nc(C)cc3C)CC2)C1 (configuration not stated) | -10%
Cc1noc(C)c1C(=O)N1Cc2ccccc2CC2(CCN(CC3CCNCC3)C2)C1 (configuration not stated) | 3%
CN(C)c1nc2c(c(=O)[nH]1)CCN(Cc1ccccc1)CC2 | 17%[5.79 µM]
C[C@]1(CO)[C@H]2Cc3sc(NC(=O)COc4ccccc4)nc3[C@@H](CC(=O)O)[C@]2(C)CC[C@H]1O | -1%
CN1C(=O)CC(C(=O)O)C12CCN(Cc1ccc(CCC(C)(C)O)cc1)CC2 (configuration not stated) | 12%
